# Bioassay records from PubChem.
# This is one part of a sample in which hits are shown more often than they occur.
# FECH inh: blocks human mitochondrial ferrochelatase activity; calls only at 10 µM (by protocol); P22830; hit rate 3.3% among 20,000; purified FECH, Ni-mesoporphyrin absorbance 550 nm; AID 1671448;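 active = enzyme reaction rate more than 3 SD below the solvent-only control wells on the same plate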;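 note: lower slope than DMSO wells means FECH inhibition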
# Target sequence (P22830 whole entry, looked up): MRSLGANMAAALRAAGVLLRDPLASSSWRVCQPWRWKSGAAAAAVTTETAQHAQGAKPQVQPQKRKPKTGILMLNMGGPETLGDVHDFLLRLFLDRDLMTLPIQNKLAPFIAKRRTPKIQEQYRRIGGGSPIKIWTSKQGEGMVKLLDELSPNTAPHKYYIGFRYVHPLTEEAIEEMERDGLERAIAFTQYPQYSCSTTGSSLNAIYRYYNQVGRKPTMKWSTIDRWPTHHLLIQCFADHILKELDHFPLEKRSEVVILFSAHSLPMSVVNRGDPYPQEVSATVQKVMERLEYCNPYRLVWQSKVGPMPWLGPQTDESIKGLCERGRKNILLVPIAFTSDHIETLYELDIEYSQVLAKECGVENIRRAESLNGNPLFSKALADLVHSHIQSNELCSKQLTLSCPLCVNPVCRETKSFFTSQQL
# Active calls of the source: *; i = inactive; + = active, no number.
SMILES,FECH inh
Cc1nc2ncnn2c(Sc2ccc(NC(=O)Nc3ccc4c(c3)OCCO4)cc2)c1C,i
CCc1cc(CN(C)C(=O)CN2C(=O)c3ccccc3C2=O)on1,+
Cc1cccc(CN2CCCN(CC(=O)Nc3cccc(Br)c3)S2(=O)=O)c1,i
COc1ccc(C(=O)Nc2cc(C)nn2-c2ncnc3c2cnn3-c2ccc(C)cc2C)cc1OC,i
CCC(=O)Nc1ccccc1-c1nnc(SCC(=O)Nc2cc(C)cc(C)c2)[nH]c1=O,+
CC(CC1CCCCC1)NCCCC(=O)N(C)C (stereo not given),i
COc1cc(OC)cc(C(=O)Nc2ccccc2Sc2c(C)c(C)nc3nc(-c4ccccc4)nn23)c1,i
CC(C)c1nccc(CN2CCC(c3ccnc(-c4ccncc4)c3)C2)n1 (stereo not given),i
CCCN(C(=O)C(=O)Nc1nncs1)C1CCCC1,i
CC1c2cccn2CCN1C(=O)c1ccc(C#CC(C)(C)O)o1 (stereo not given),i
CNC(=O)CC(C)N(C)Cc1cc2c(cc1OC)CCC2 (stereo not given),i
Cc1cc(C)n(-c2cc(Nc3ccc(Cl)cc3)ncn2)n1,i
Cc1cccc(NC(=O)CSCc2nc(-c3ccccc3)no2)c1C,i
CCOC(=O)c1cc2ccsc2n1CC(=O)Nc1c(C)cc(C)cc1C,+
Cc1cccc(-n2c(CN3CCN(S(=O)(=O)c4cccs4)CC3)nc3cccnc32)c1,i
O=C(Cc1ccccc1Cl)NCCn1c(CCc2ccccc2)nc2cccnc21,i
CNC(=O)[C@@H]1C[C@@H](N)CN1Cc1cc(C)n(-c2cc(C)ccn2)c1C,i
COc1ncc(CN2CCc3onc(-c4cccc5ccccc45)c3C2)cn1,i
CN1CC(=O)N(CC(=O)Nc2ccc(F)c(Cl)c2)c2ccccc2C1=O,+
CCCCN(CC)c1ncc(NS(=O)(=O)c2ccc(OCC)cc2)cc1C(=O)O,i
Cc1c(-c2nccn2Cc2cccnc2)oc2ccccc12,+
COc1ccc(Cl)cc1C(=O)Nc1cc(C)nn1-c1ncnc2c1cnn2-c1cccc(C)c1C,i
CC(C)c1ccc2c(c1)-c1ccccc1S(=O)(=O)N2CC(=O)NCc1ccncc1,+
Cc1ccc(-n2ncc3c(-n4nc(C)cc4NC(=O)CCC4CCCC4)ncnc32)c(C)c1,i
CC(=O)Nc1cccc(-c2ncc(C(F)(F)F)cc2Cl)c1,i
SMILES,FECH inh
O=C(NCCc1ccco1)c1nc(N2CCCC2)c2oc3ccccc3c2n1,i
Cc1ccc(C)c(CN2CCCN(CC(=O)NC3CCCC3)S2(=O)=O)c1,i
O=C(C1CCCN(c2ncnc3c2nc2n3CCCCC2)C1)N1CCN(c2cccc(C(F)(F)F)c2)CC1 (stereo not given),i
Cc1ccc(NC(=O)CN2c3ccc(Br)cc3-c3ccccc3S2(=O)=O)cc1,+
CCC(C(=O)Nc1ccc(Nc2nc(C)cc(Nc3ccc(C)cc3)n2)cc1)c1ccccc1 (stereo not given),i
CCc1ccc2c(c1)-c1ccccc1S(=O)(=O)N2CC(=O)NCCc1ccc(OC)c(OC)c1,i
O=C(c1ccc2ncsc2c1)N1CCCC(O)(CO)C1 (stereo not given),i
COc1cccc(CN(C)C(C)c2nc(C)sc2C)c1F (stereo not given),i
O=c1c2c(nc3nc(CNc4ccc(F)cc4)[nH]n13)CCC2,+
COc1cc(Nc2cc(-n3nc(C)cc3C)ncn2)cc(OC)c1,+
CCc1c(C)nc2ncnn2c1Sc1ccc(NC(=O)c2cc(OC)c(OC)c(OC)c2)cc1,i
COc1cccc(Nc2cc(-n3nc(C)cc3C)ncn2)c1,i
NS(=O)(=O)c1ccc(NC(=O)c2ccc(=O)n(Cc3ccc(Cl)cc3)c2)cc1,i
Cc1ccc(N2CCC(CNC3CCN(C(=O)c4ccccc4)CC3)C2)cc1 (stereo not given),i
Cc1nnnn1-c1cccc(-c2n[nH]c(Cc3ccccc3)n2)c1,i
CC(C)(C)c1ccc(CN2C(=O)N(c3cc(F)ccc3F)S(=O)(=O)c3ccccc32)cc1,i
Cc1ccc(-n2c(CN3CCN(S(=O)(=O)c4cc(F)cc(F)c4)CC3)nc3cccnc32)cc1,+
CCC(C(=O)N1CCOc2c(O)cc(-c3cccnc3)cc2C1)n1cccc1 (stereo not given),i
Cc1cc(Nc2ccc(OC(=O)C3CCCCC3)cc2)n2nc(-c3cccnc3)nc2n1,i
Cc1cccc(C)c1NC(=O)CN1CCN(Cc2ccccc2Cl)S1(=O)=O,i
O=C(Nc1ccc(Br)cc1F)N1CCC(n2cnc3cccnc32)CC1,+
Cc1ccc(Cl)cc1NC(=O)N1CCC(n2cnc3cccnc32)CC1,i
COC(=O)c1ccc(NC(=O)c2nc3ccccc3n(C)c2=O)cc1,i
Cc1cc(C)cc(NS(=O)(=O)c2cc(N3C(=O)CCS3(=O)=O)ccc2C)c1,i
Cc1ccccc1OCC(=O)Nc1ccc(C)c(OCc2cc(=O)n3cccc(C)c3n2)c1,+
SMILES,FECH inh
CCOCCCNc1nc(Nc2cc(C)cc(C)c2)c2cnn(-c3ccccc3)c2n1,i
COc1ccc(NC(=O)C2CCN(c3ccc(-c4ccc(Br)s4)nn3)CC2)cc1OC,i
CCc1cc(Sc2ccc(NC(C)=O)cc2)n2ncnc2n1,i
O=C(c1cn(-c2ccccc2)nn1)N1CCN(CCc2ccccn2)CC1,i
Cc1ccc(CNC(=O)c2[nH]cnc2C(=O)NC(C)C)o1,i
CC(C)c1nc(COc2cccc(-n3cnnn3)c2)n(-c2ccccn2)n1,i
CC(C)C(=O)Nc1cccnc1-c1cc(Cl)c2c(c1)CC(CN)O2 (stereo not given),i
Cc1ccc(SCCN(C)Cc2nc(C)ccc2O)cc1,i
COc1ccc(CCNc2ncnc3oc4c(c23)CCCC4)c(OC)c1,i
O=C(O)c1cc(Br)cc(S(=O)(=O)NCc2ccccc2)c1,i
CCc1c(C)nc2nc(-c3ccccc3)nn2c1Sc1ccccc1NC(=O)c1ccccc1,i
Cc1oc(-c2ccccc2Cl)cc1C(=O)NCCc1cnc[nH]1,+
COCc1nc2cccnc2n1C1CCN(S(=O)(=O)c2ccccc2)CC1,i
COCCn1c(CNS(=O)(=O)c2c(C)cc(C)cc2C)nc2cccnc21,i
COCCNc1nc(Nc2ccc(OC)cc2)c2cnn(-c3ccccc3)c2n1,i
Cc1ccccc1NCc1cc(=O)n2[nH]c(-c3ccccc3C)nc2n1,+
Cc1cccc(NC(=O)Nc2c(C)nc3nc[nH]n3c2=O)c1,i
CC(c1ccccn1)N(C)C(=O)Cn1c(=O)oc2ccccc21 (stereo not given),i
Cc1ccc(NC(=O)CN2CCN(Cc3ccccc3)S2(=O)=O)cc1,i
O=C1CCS(=O)(=O)N1c1ccc(S(=O)(=O)NCc2ccccc2Cl)cc1,i
CCc1[nH]c2c(CNc3cc(N4CCOCC4)ncn3)cc(C)cc2c1C,i
c1cncc(-c2nc(CCNCc3nc(-c4ccco4)no3)cs2)c1,+
CCOc1ccc(CNC(=O)COc2nc(CC)nc3onc(-c4ccc(F)cc4)c23)cc1,i
COc1ccc(CNc2nc3nc(CN4CCN(c5ccccc5)CC4)cc(=O)n3[nH]2)cc1,i
CC(=O)Nc1ccc(C)cc1S(=O)(=O)N1CCC(n2c(C(F)(F)F)nc3cccnc32)CC1,i
Cc1cc2c(cc1S(=O)(=O)N1CCCC1C(=O)NC1CCCC1)OCC(=O)N2 (stereo not given),i
CCCCS(=O)(=O)N1C[C@@H]2CN(C(=O)C3CC3)C[C@]2(C(=O)O)C1,i
C=CCn1cc(CN2CCn3nc(-c4nc5ccccc5n4C)cc3C2)c(C)n1,i
